Screening results: PubChem, The Scripps Research Institute Molecular Screening Center
Rows were chosen to be rich in hits. Some 1.9% of all compounds tested hit in one or more screens of this group.
Fam108B counter: Fam108B inhibition, counter-screen for RBBP9 inhibitors; recombinant Fam108B, FP-Rh probe fluorescence polarization; AID 1947; inhibition, % at 9.51 µM; hit rate 0.33% among 300,000;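 active means inhibition above the screen mean inhibition plus 3 SD, computed separately per campaign, cut at about 18% in these data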;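 further: inhibitors lower polarization as less probe binds the enzyme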
LYPLA1 inh: counter-screen for PME1 inhibitors: inhibitors of human LYPLA1; O75608; recombinant LYPLA1, FP-Rh probe fluorescence polarization; inhibition, % at 5.9 µM; hit rate 0.16% among 320,000; AID 2174;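 active means inhibition above the mean of all tested compounds plus 3 SD, set per campaign, cut at about 14% in these data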;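 further: inhibitors block serine hydrolase probe labeling of LYPLA1 so polarization falls; 0% = enzyme with DMSO and 100% = wells lacking LYPLA1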
LYPLA2 inh: counter-screen for PME1 inhibitors: inhibitors of human LYPLA2. hit rate 0.38% among 320,000. recombinant LYPLA2, FP-Rh probe fluorescence polarization. inhibition, % at 5.9 µM. O95372;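 active means inhibition above the screen-wide mean plus 3 SD, limit set per campaign, cut at about 26% in these data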;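 further: 0% = LYPLA2 with DMSO and 100% = wells lacking LYPLA2 enzyme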
PREPL inhibitor: inhibitors of human prolyl oligopeptidase-like enzyme PREPL | recombinant PREPL, fluorescence polarization activity-based probe | inhibition, % at 5.96 µM | hit rate 0.68% among 320,000;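 further: 0% = enzyme with DMSO and 100% = wells lacking enzyme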
GSTO1 counter: blocks human GSTO1 in RBBP9 counter-screen; recombinant GSTO1, activity-based probe fluorescence polarization; inhibition, % at 5.96 µM; hit rate 1.1% among 300,000; AID 1974;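 active means inhibition above the campaign mean inhibition plus 3 SD, cut at about 35% in these data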;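 further: 0% = GSTO1-1 with DMSO and 100% = wells lacking GSTO1-1 enzyme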
PME-1 inh: PME-1 (human) inhibition; Q9Y570; recombinant PME-1, FP-Rh probe fluorescence polarization; inhibition, % at 5.9 µM; hit rate 0.53% among 320,000;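 active means inhibition above the campaign mean of all compounds plus 3 SD, cut at about 26% in these data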;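 further: competitive labeling of PME-1 active site by serine hydrolase directed probe; 0% = PME-1 with DMSO and 100% = wells lacking PME-1 enzyme; inhibitors block probe labeling so polarization falls and inhibition rises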
Target sequence (Q9Y570 whole entry, looked up): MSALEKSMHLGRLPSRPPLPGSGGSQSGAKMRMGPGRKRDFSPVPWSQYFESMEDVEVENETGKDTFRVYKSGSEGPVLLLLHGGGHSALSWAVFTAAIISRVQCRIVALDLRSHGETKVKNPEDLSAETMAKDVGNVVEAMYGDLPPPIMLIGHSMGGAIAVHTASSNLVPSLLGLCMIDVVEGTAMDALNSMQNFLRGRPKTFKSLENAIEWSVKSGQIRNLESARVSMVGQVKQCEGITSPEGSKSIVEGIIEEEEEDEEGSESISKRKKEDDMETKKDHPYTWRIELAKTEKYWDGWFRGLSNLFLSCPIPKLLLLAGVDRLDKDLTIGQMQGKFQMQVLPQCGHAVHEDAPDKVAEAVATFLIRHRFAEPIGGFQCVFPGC
PREPL confirm: confirmation of human PREPL enzyme inhibitors | recombinant PREPL, fluorescence polarization activity probe | shares compounds with PREPL inhibitor | inhibition, % at 5.96 µM | hit rate 67% among 2,000;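 further: 0% = protein with DMSO and 100% = wells lacking protein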
Starred values were filed as active, the others as inactive; . = not tested or not shown. Unless noted, no stated cut-off is given here; in the data, active means inhibition above about 43%; inactive means the rest.

SMILES | Fam108B counter | LYPLA1 inh | LYPLA2 inh | PREPL inhibitor | GSTO1 counter | PME-1 inh | PREPL confirm
Cc1ccc(NC(=O)[C@@H](NC(=O)N2C[C@H]3C[C@@H](C2)c2cccc(=O)n2C3)C(C)C)cc1 | -1 | 2 | 3 | 3 | -1 | 1 | .
Cc1nc2ccc(P(=O)(O)O)cc2s1 | -4 | -2 | -6 | 1 | 11 | 2 | .
Cc1ccc2[nH]c(=S)n(-c3cccnc3)c(=O)c2c1 | -2 | 2 | 7 | 12 | 6 | 1 | .
Clc1ccc(NC2=NCCCS2)cc1Cl | -3 | -3 | 0 | -9 | 3 | -2 | .
COc1ccc2[nH]c(C)c(CCNCc3cc(OC)c4c(c3)OCO4)c2c1 | . | -1 | -3 | 74* | . | 1 | 66*
COc1ccc2c3c([nH]c2c1)C(C)NCC3 (stereo not drawn) | 2 | -7 | -4 | 67* | -5 | -2 | 4
Cc1[nH]c2ccccc2c1CCCNC1CCCCC1 | -2 | 0 | -4 | 45* | 0 | -2 | 34
COC(=O)[C@H]1C[C@@H]1[C@H](NP(=O)(c1ccccc1)c1ccccc1)c1ccccc1 | -2 | -1 | -9 | 47* | 1 | -4 | 47*
CCN(CC)C(=O)c1ccc(NC(=O)CCCSc2ccccc2)cc1 | 0 | -2 | 8 | -90 | 1 | -8 | .
Cc1ccc(CN2CCSc3ccc(C(=O)N4CCC5(CC4)OCCO5)cc32)cc1 | 3 | 3 | 7 | 82* | 7 | 13 | 74*
CC1C(c2cccs2)=[N+]([O-])C(C)(C(=O)c2ccc(F)cc2)N1O (stereo not drawn) | -1 | -4 | -8 | -1 | -3 | -5 | .
O=C(c1ccc2c(c1)N(Cc1ccc(F)cc1)CCS2)N1CCC2(CC1)OCCO2 | 0 | 1 | 2 | 67* | 10 | 14 | 63*
C=C[C@@H]1C[C@@]1(C)[C@@H](NP(=O)(c1ccccc1)c1ccccc1)c1ccccc1 | -2 | -1 | 1 | 48* | 0 | 8 | 48*
C/C(=N\NC(N)=O)c1c(O)n(C)c(=O)n(C)c1=O | -2 | -4 | -3 | 4 | 4 | 1 | .
CCOc1cccc(=NC2CCCCC2)c2c(C)n(C)c(C)c12 | -1 | 2 | 4 | 48* | -17 | -7 | 50*
O=c1c2ccccc2nc(/C=C/c2ccccc2)n1-c1ccc(O)cc1 | -9 | -5 | -2 | -11 | -12 | -6 | .
CCC(C)OC(=O)c1c(N)n(Cc2cccs2)c2nc3ccccc3nc12 (stereo not drawn) | 1 | -7 | -2 | 1 | 26 | 11 | .
CCOc1ccc(Cc2c(O)[nH]c(=O)[nH]c2=O)cc1 | -4 | 2 | -3 | 11 | 23 | -5 | .
CN1C(=O)C(O)N=C(c2ccccc2)c2ccccc21 (stereo not drawn) | -1 | 5 | 8 | -41 | 0 | 1 | .
COc1ccc2c(c1)c(CCN)c(C)n2Cc1ccccc1 | 5 | 1 | 1 | 45* | -6 | 7 | 42
